Experimental data as given in ChEMBL document CHEMBL3988442, “University of Dundee, Small-Polar-MMV Screening Library” (2021).
About 13,000 (27%) of roughly 48,000 compounds showed an effect of 50% or more. This is one part of the list.

The compounds below were run on Wolbachia pipientis (assay: Anti-Wolbachia Cell-Based Screen). Settings: 5 µM.
Format: functional
Design: scale not given: in the data most compounds retested in dose-response had high values

Compound | Percent Effect
O=C(O)C(F)(F)F.O=C(O)C(F)(F)F.c1cncc(N2CCCC3(CCN(CCN4CCCC4)CC3)C2)c1 | 112%
O=S(=O)(c1cccc(Cl)c1)N1CCCC(Cn2cncn2)C1 (stereo unspecified) | -2.672%
CCNc1nc(-c2cccnc2)c(-c2ccnc(N3CCCC3)n2)s1 | 59.83%
Cc1ccc(CNCc2cccc3cccnc23)c(OC2CCOC2)c1 (stereo unspecified) | -38.45%
O=C(c1ccnc(CC2COc3ccccc3C2)c1)N1CCCC1 (stereo unspecified) | 99.57%
O=C(O)C(F)(F)F.O=C([C@H]1COC[C@H]2CN(C3CCCC3)C[C@H]21)N1CCCO1 | 3.277%
CN(C)C(=O)N1CCC2(CCC(C(=O)N3CCCC3)O2)CC1 (stereo unspecified) | -25.65%
CC(=O)N1CCCC1c1ccc(CN2CCOCC2)cn1 (stereo unspecified) | 123.1%
O=C(O)C(F)(F)F.c1cncc(N2CCCn3nnc(COCC4CC4)c3C2)c1 | 122.7%
CC(C)c1nc(C2CCCN2c2cnc3cc(F)c(F)cc3n2)no1 (stereo unspecified) | 4.6%
COc1ccc(CN2CCOC[C@H](OCCC(C)C)C2)cc1 | 0.3051%
Cc1nc(C)n(CC2CCCCN2CC(=O)NC2CCOCC2)n1 (stereo unspecified) | -3.575%
CN(C)c1cnn(CC(=O)N2CCN(c3ccccc3)CC2)c(=O)c1 | 3.087%
COc1cccc(S(=O)(=O)N2CCC(O)(CN(C)C)C2)c1 (stereo unspecified) | -4.6%
COc1cccc2c1N(Cc1nc(C3CC3)no1)CCC2 | -12.66%
O=C(CCCn1cncn1)N1CCC2(CC1)[C@H](O)C[C@@H]2OCCO | -4.804%
CC1CN(C)CCN1C(=O)c1ccn(-c2cccc(Cl)c2)n1 (stereo unspecified) | -2.456%
COc1cnc(N2CCN(C)CC2)nc1-c1ccnn1C | -15.65%
CC(=O)N(Cc1noc(C)n1)C1CCN(Cc2ccncc2Cl)C1 (stereo unspecified) | 6.525%
O=C(C1CCCC1)N1CCOC(c2nc(-c3ncccn3)no2)C1 (stereo unspecified) | 90.83%
CC(C)OCc1ccc(CNC(=O)CC(F)(F)F)cc1 | 28.04%
CN(CCO)Cc1nnc(C2CCN(C3CCCCC3)CC2)n1C | 6.504%
O=C(O)C(F)(F)F.O=C([C@H]1CC[C@@H]2[C@@H](CCN2C2CCCC2)O1)N1CCOCC1 | 125.5%
CCN1CCOCC12CCN(C(=O)C1CCCC1)CC2.O=C(O)C(F)(F)F | 72.95%

Compound | Percent Effect
O=C1NCCO[C@H]2CN(C(=O)Cc3ccco3)CC[C@@H]12 | -15.97%
Cn1cc(CNC(=O)Nc2ccc(S(=O)(=O)C(F)F)cc2)cn1 | -23.54%
O=C(O)c1nnn(Cc2cccc(C(F)(F)F)c2)c1-c1ccccn1 | 11.55%
Cc1ccc(C)c(CN(C)Cc2nnc3ccccn23)c1 | -4.756%
O=C(c1ccc(Cl)cc1)N1CCc2nc(C(=O)N3CCCC3)sc2CC1 | 0.273%
CN(C)CCN1Cc2ncn(C)c2C(COCC(=O)N(C)C)C1 (stereo unspecified) | 87.7%
COCc1noc(CN2CCCCC2CCc2cccs2)n1 (stereo unspecified) | 103.5%
COCCN(Cc1nc2c(cnn2C)c(=O)[nH]1)Cc1ccco1 | 0.2947%
CCN1CC(C(=O)N2CCC(Oc3ccccc3Cl)CC2)CC1=O (stereo unspecified) | 19.99%
COCCc1noc(CN(C)c2nc(C)cc(C)n2)n1 | 101%
CCN(CC)C(=O)c1nc2c(s1)CCN(C(=O)Nc1ccccc1)CC2 | 97.77%
COCCN1CCC(CNC(=O)C2(S(C)(=O)=O)CCCC2)CC1 | -5.804%
CN(C(=O)CN1CCCC1c1cnn(C)c1)C(C)(C)C#N (stereo unspecified) | 6.976%
CC1c2ncc(COCC3CC3)n2CCN1S(=O)(=O)N(C)C (stereo unspecified) | -6.883%
CCNc1ncc(CN(CCN(C)C)Cc2ccc(C)s2)cn1 | 9.658%
Cn1cc(CN2CCCCC2c2ccc(-c3cccc(Cl)c3)nc2)cn1 (stereo unspecified) | 64.04%
COc1cccc(CN2CCC(O)(c3ccc(C)cn3)CC2)c1OC | -1.243%
Cc1nn(C)c(N2CCOCC2)c1CNCc1ccc2c(c1)OCO2 | 96.35%
Cc1cccc(OC2CCN(C(=O)CNC(=O)N(C)C)CC2)c1 | 0.03491%
Cc1ccccc1CC1(CO)CCCN(c2ncccc2C#N)C1 (stereo unspecified) | 0.9317%
Cc1noc(C)c1C(C)NC(=O)N1CCCN(C(=O)c2ccsc2)CC1 (stereo unspecified) | 6.672%
CCOC(=O)CNC(=O)c1cccnc1Sc1cc(OC)ccc1OC | 162.1%
CN(C)CCOCc1cncc2c1CCN(C(=O)c1cscn1)C2 | 84.03%
CC(=O)N1CCN(Cc2ccc(C(F)(F)F)c(F)c2)CC(O)C1 (stereo unspecified) | -15.55%

Compound | Percent Effect
NC(=O)c1ccc(CN2CCCC(N3CCCC3)C2)cc1 (stereo unspecified) | -7.606%
Cc1noc([C@H]2C[C@@H]3CCN(CC4CC4)C[C@H]3O2)n1.O=C(O)C(F)(F)F | 1.445%
CCc1c(C)nc(N)nc1NCCSCc1[nH]cnc1C | -21.58%
CN(Cc1ccsc1)C(=O)c1ccc(F)c(NS(C)(=O)=O)c1 | 0%
CC1CCC(NS(=O)(=O)CC(=O)NC(C2CC2)C2CC2)CC1 (stereo unspecified) | 99.55%
O=C(O)c1nnn(Cc2cccc(C(F)(F)F)c2)c1-c1ccncc1 | -2.735%
Cn1ncc(C(=O)O)c1C(=O)Nc1nc2ccccc2s1 | 107.6%
c1ccc(-c2nc(CN3CCOC(Cn4cccn4)C3)cs2)cc1 (stereo unspecified) | -16.04%
CN(Cc1cnn(C)c1)S(=O)(=O)N1CCCC1c1ccco1 (stereo unspecified) | -4.037%
Cc1nc(C(=O)N(C)C2CC(=O)N(Cc3ccccc3)C2=O)cs1 (stereo unspecified) | -12.75%
Cc1cc(-c2nc(-c3ccccn3)nn2C2CCN(C)CC2)nc(C)n1 | -5.062%
CSc1nnc(C2CCN(C(=O)N3CCCC3)CC2)n1C | 86.99%
CC(C)CN1CC2(CCN(C(=O)C3CNC(=O)N3)CC2)CC1=O (stereo unspecified) | -19.59%
CCCN1CCC(Nc2nc(C)ns2)CC1 | -28.04%
Cn1cc(C(=O)N2CCCN(c3cccnn3)CC2)c2ccccc21 | -6.467%
O=C(NCCCN1CCOCC1)C(OC1CCCC1)c1ccccc1 (stereo unspecified) | -5.979%
CN(Cc1cnn(C)c1)C(=O)c1cc2ccccc2c(=O)[nH]1 | -10.85%
COc1ccc2c(c1)C(C(=O)N(C)CCn1ccnc1C)CC(=O)N2 (stereo unspecified) | -6.574%
CNC(=O)[C@@]12CCC3(CCN(C(=O)COC)CC3)[C@@H]1CN(S(C)(=O)=O)C2 | 102.3%
Cn1nc(Cn2cccn2)c2c1CN(C1CCOCC1)C2.O=C(O)C(F)(F)F | 2.859%
c1csc(CN2CCC3(CC2)COCCN3CC2CC2)n1 | -11.56%
CN1C[C@@H](NC(=O)C2CC2)C[C@H]1c1nc(-c2cnccn2)no1 | -3.142%
CN(C)C(=O)CN1CCOCC2(CCN(CC3CCOCC3)CC2)C1.O=C(O)C(F)(F)F.O=C(O)C(F)(F)F | 8.025%
